“And” between values parts separate entries of the source, which are not always exact repeats. Equal entries are not always repeated. About 4,200 (1.2%) of roughly 360,000 compounds were called active.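 The calls were made as follows: active = mean replicate inhibition at least 60% with every replicate also reaching 60%; inconclusive = only one of the two criteria is met; inactive = mean below 60% and not all replicates reaching 60%.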 Only a selection was taken, and actives are over-represented in it overall.

A short description of the assay: inhibitors of PAX8-driven TPO luciferase reporter, primary screen, RMG-I cells, single concentration (AID 652154).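 Also: luciferase light reporting Pax8 driven TPO promoter activity; plate controls were median of neutral control wells for no effect and mitoxantrone controls for full effect.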 As to conditions: SteadyGlo, 24 h, at 12.6 µM, stronger effect = higher value.
For `CC(=CCOc1ccc2ccc(=O)oc2c1)C1=CC(=O)C(C)(C)O1`, the inhibition was 108% (active).

As to `CCOC(=O)[C@@H]1[C@@H]2NC(=O)N[C@@]1(C)Oc1ccccc12`, the inhibition was 8.82% (inactive) and -6.19% (inactive).

Regarding `O=C(Cc1ccccc1)N1CCCCN2[C@H](C1)[C@H](c1ccc(C#CC3(O)CCCC3)cc1)[C@@H]2CO`, the inhibition is 12.4% (inactive).

Regarding `Brc1ccc2c(c1)CNCc1cnnn1-2`, the inhibition was -19.7% (inactive).

For the compound `O=c1[nH]c2ccccc2n1C1CCN(C(c2ccnc3ccccc23)c2nnnn2Cc2ccccc2)CC1` (stereo not given), the inhibition was -10.5% (inactive).

Regarding `O=C(Cc1ccccn1)N1CCCCN2[C@@H](CO)[C@@H](c3ccc(C#Cc4ccccc4)cc3)[C@@H]2C1`, the inhibition was 9.59% (inactive).

`C/C=C/c1ccc([C@H]2[C@H](CO)N3CCCCN(C(=O)Cc4ccncc4)C[C@@H]23)cc1`: the inhibition is 11.3% (inactive).

With `COC(=O)[C@H]1[C@H](CO)[C@H]2Cn3c(ccc(-c4cccc(F)c4)c3=O)[C@@H]1N2Cc1ccccc1`, the inhibition is 7.46% (inactive).

On to `O=C(O)[C@@H]1[C@@H](CO)[C@@H]2Cn3c(ccc(-c4ccccc4F)c3=O)[C@H]1N2C(=O)c1cccnc1`, for which the inhibition is -13.1% (inactive).

`CSCCC(c1nnnn1C(C)(C)C)N1CCC(n2c(=O)[nH]c3ccccc32)CC1` (stereo not given): the inhibition is 32.9% (inactive).

`COc1cccc(-c2ccc3n(c2=O)C[C@@H]2[C@@H](CO)[C@H](C(=O)O)[C@H]3N2C(=O)c2cnccn2)c1`: the inhibition was 1.83% (inactive).

For the compound `O=C(Cc1ccccc1)N1CCCCN2[C@H](CO)[C@H](c3ccc(C#Cc4ccccc4)cc3)[C@H]2C1`, the inhibition is 0.0955% (inactive).

`Cc1cc(N2CCNC[C@@H]2C)ccc1N1CC[C@H](O)C1`: the inhibition was 1.43% (inactive).

With `COC(=O)C1=C(c2ccccc2OCc2ccccc2)C[C@@H]2CC[C@H]1N2C(=O)NCc1ccc(OC)cc1`, the inhibition is 15% (inactive).

Turning to `COC(=O)C[C@@H]1CC[C@@H]2NC[C@@H](O)COC[C@H]2O1`, the inhibition was 2.66% (inactive).

For `O=C(Cc1ccncc1)N1CCCCN2[C@@H](CO)[C@H](c3ccc(-c4ccncc4)cc3)[C@@H]2C1`, the inhibition was 6.85% (inactive).

As to `CCOC(=O)[C@]12Cc3cc(OC)ccc3[C@H]1N(C(C)C)C(=O)c1ccccc12`, the inhibition is -13.7% (inactive).

In the case of `O=C(Cc1ccccn1)N1CCCCN2[C@H](C1)[C@H](c1ccc(-c3ccccc3F)cc1)[C@@H]2CO`, the inhibition is 19.2% (inactive).

On to `O=C1NCN(c2ccccc2)C12CCN(C(c1cccs1)c1nnnn1C1CCCCC1)CC2` (stereo not given), for which the inhibition was -2.94% (inactive).

In the case of `CCC(C)(O)C(=O)OC1C(=O)OC2CC3C(C)=CC(=O)C(O)C3(C)C3C4(O)OCC23C1C(C)C4O` (stereo not given), the inhibition is 96.4% (active).

In the case of `C/C=C/c1ccc(C2[C@@H]3CN(S(C)(=O)=O)C[C@H]2N3)cc1` (stereo not given in full), the inhibition is 9.75% (inactive).

With `O=c1[nH]c2ccccc2n1C1CCN(C(c2ccccc2)c2nnnn2Cc2ccccc2)CC1` (stereo not given), the inhibition was 82.1% (active).

With `COC(=O)C1=C(c2ccc(F)cc2OCc2ccccc2)C[C@@H]2CC[C@H]1N2C(=O)NCc1ccc(OC)c(OC)c1`, the inhibition is 21.7% (inactive).

As to `CC1=CC(=Cc2sc3ccccc3[n+]2C)C=C(C)O1`, the inhibition is 74.9% (active).

With `COC(=O)[C@@H]1[C@@H](CO)[C@@H]2Cn3c(ccc(-c4ccc(F)cc4)c3=O)[C@H]1N2C(C)=O`, the inhibition is -4.95% (inactive).

In the case of `COC(=O)C1=C(c2ccc(F)cc2OCc2ccccc2)C[C@@H]2CC[C@H]1N2C(=O)NCc1ccc2[nH]ccc2c1`, the inhibition was 89% (active).

In the case of `COc1cc(OC)cc(C(=O)NCCN2CCC3(CC2)C(=O)NCN3c2ccccc2)c1`, the inhibition is -21.4% (inactive).

Turning to `O=S(=O)(c1ccccc1)N1CCC2CCNC2C1` (stereo not given), the inhibition was -15.4% (inactive).

For `CCCCCCCCCCCCn1ccc(=N)cc1`, the inhibition is 101% (active).

Take `COC(=O)C1=C(c2ccc(OCc3ccccc3)cc2)C[C@@H]2CC[C@H]1N2C(=O)NCc1cccc(F)c1`: the inhibition is 5.35% (inactive).

On to `O=C(Cc1ccncc1)N1CCCCN2[C@@H](CO)[C@H](c3ccc(C#CC4(O)CCCC4)cc3)[C@@H]2C1`, for which the inhibition was -6.83% (inactive).

Turning to `CS(=O)(=O)N1CCC2CCNC2C1` (stereo not given), the inhibition was -27.9% (inactive).

Turning to `O=C(O)[C@H]1[C@H](CO)[C@H]2Cn3c(ccc(-c4ccccc4)c3=O)[C@@H]1N2S(=O)(=O)c1ccccc1F`, the inhibition was -5.43% (inactive).

As to `COc1cccc(C(c2nnnn2-c2ccc3c(c2)OCCO3)N2CCC3(CC2)C(=O)NCN3c2ccccc2)c1OC` (stereo not given), the inhibition was -8.19% (inactive).

`COc1cccc(-c2ccc3n(c2=O)C[C@H]2[C@H](CO)[C@@H](C(=O)O)[C@@H]3N2C(=O)c2cnccn2)c1`: the inhibition is -1.69% (inactive).

With `C/C=C/c1ccc(C2[C@@H]3CN(Cc4cncnc4)C[C@H]2N3)cc1` (stereo not given in full), the inhibition is -5.53% (inactive).

On to `COC(=O)[C@@H]1[C@@H](CO)[C@@H]2Cn3c(ccc(-c4cccc(C(=O)N(C)C)c4)c3=O)[C@H]1N2C(=O)NC(C)C`, for which the inhibition is -0.877% (inactive).

With `COC(=O)C[C@H]1CC[C@H]2NC[C@@H](O)COC[C@@H]2O1`, the inhibition is 2.02% (inactive) and -13.9% (inactive).

On to `COC(=O)C1=C(c2ccc(F)cc2OCc2ccccc2)C[C@@H]2CC[C@H]1N2C(=O)NCc1ccc(C(C)(C)C)cc1`, for which the inhibition was 79% (active).

For `O=C(Cc1cccnc1)N1CCCCN2[C@@H](CO)[C@H](c3ccc(C#CC4CCCC4)cc3)[C@@H]2C1`, the inhibition is -34.4% (inactive).

On to `O=C(Cc1ccncc1)N1CCCCN2[C@H](CO)[C@@H](c3ccc(C#CC4(O)CCCC4)cc3)[C@H]2C1`, for which the inhibition was -4.86% (inactive).

Regarding `CCOc1ccc(-c2cc(C)[n+](CCN(CC)CC)c(-c3ccc(OCC)cc3)c2)cc1`, the inhibition is 87.4% (active).

As for `CCOC(=O)[C@]12Cc3ccccc3[C@H]1N(C1CCCCC1)C(=O)c1cc(OC)ccc12`, the inhibition is 49.5% (inactive).

As to `CN(C)CC1Oc2ccccc2OC1(O)c1ccccc1` (stereo not given), the inhibition is 78.4% (active).

As for `COc1ccc(C#Cc2ccc([C@H]3[C@H](CO)N4CCCCN(C(=O)Cc5ccccc5)C[C@@H]34)cc2)cc1`, the inhibition is -13.5% (inactive).

For the compound `COC(=O)C1=C(c2ccc(F)cc2OCc2ccccc2)C[C@@H]2CC[C@H]1N2C(=O)NCc1ccc(Cl)cc1`, the inhibition was 24.6% (inactive).

Consider `COc1ccc(-n2nnnc2C(c2cccc3ccccc23)N2CCC(n3c(=O)[nH]c4ccccc43)CC2)cc1` (stereo not given), for which the inhibition was 63.7% (active).

As to `N#Cc1cccc(-c2ccc([C@H]3[C@@H](CO)N4CCCCN(C(=O)Cc5cccnc5)C[C@@H]34)cc2)c1`, the inhibition is -12% (inactive).

With `COc1cccc(-c2ccc([C@H]3[C@H]4CN(C(=O)Cc5ccncc5)CCCCN4[C@H]3CO)cc2)c1`, the inhibition is 47.9% (inactive).

With `OC[C@@H]1[C@H]2c3ccccc3NC[C@H]2N1Cc1cccnc1`, the inhibition was 2.56% (inactive).
